Results taken from PubChem BioAssay (NCI).
Where “and” joins values, the source holds several entries; their conditions need not be identical. Equal values may be shown once. About 83,000 compounds went through this panel and 20% of them were active in at least one assay; those are over-represented in the sample as a whole.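 Negative percent growth values reflect cell death: -40 means 40% of the cells present at the start died, and -100 means all died.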 Calls of active or inactive are those of the source. The calls were made as follows: active = growth percent below 10; inactive = the rest.

What was measured:
Assay in all cases: NCI-60 one-dose screen, 48 h (100 = growth as untreated, 0 = no growth, -100 = all killed)
Conditions in all cases: 10 µM unless noted
NCI-H23 lung = test system: NCI-H23 lung
NCI-H226 lung = test system: NCI-H226 lung
NCI-H322M lung = test system: NCI-H322M lung
HOP-62 NSCLC = test system: HOP-62 NSCLC
NCI-H460 lung = test system: NCI-H460 lung
HOP-92 NSCLC = test system: HOP-92 NSCLC
NCI-H522 lung = test system: NCI-H522 lung
A549/ATCC NSCLC = test system: A549/ATCC NSCLC
786-0 renal = test system: 786-0 renal
COLO 205 colon = test system: COLO 205 colon
DU-145 prostate = test system: DU-145 prostate
K-562 leukemia = test system: K-562 leukemia
MALME-3M melanoma = test system: MALME-3M melanoma
MDA-MB-231 breast = test system: MDA-MB-231 breast
RXF 393 renal = test system: RXF 393 renal
SF-268 CNS = test system: SF-268 CNS
SF-295 CNS = test system: SF-295 CNS
SF-539 CNS = test system: SF-539 CNS
UACC-257 melanoma = test system: UACC-257 melanoma
M14 melanoma = test system: M14 melanoma

Measured: growth

CN(C)C1CCN(C(=O)c2ccc(NC(=O)Nc3ccc(-c4nc(N5CCOCC5)c5cccn5n4)cc3)cc2)CC1
active: NCI-H226 lung -7.75% | NCI-H322M lung -9.27% | HOP-62 NSCLC -12.9% | NCI-H460 lung 6.48% | HOP-92 NSCLC -31.2% | A549/ATCC NSCLC 3.9% | 786-0 renal -18.6% | COLO 205 colon -3.31% | DU-145 prostate 0.561% | MALME-3M melanoma -32.6% | MDA-MB-231 breast 0.146% | RXF 393 renal -30.4% | SF-268 CNS 2.29% | SF-295 CNS -37.1% | SF-539 CNS -39.6% | UACC-257 melanoma -18.3% | M14 melanoma -0.109%
inactive: NCI-H23 lung 15.5% | NCI-H522 lung 14.6% | K-562 leukemia 18.9%

Cc1c(C(C)(C)O)cn2ncnc(Oc3ccc(NC(=O)Nc4ccc(Cl)c(C(F)(F)F)c4)cc3)c12
inactive: NCI-H23 lung 23.6% | NCI-H226 lung 65.5% | NCI-H322M lung 56.7% | HOP-62 NSCLC 65.4% | NCI-H460 lung 13.1% | NCI-H522 lung 11.6% | A549/ATCC NSCLC 32.8% | 786-0 renal 26.5% | COLO 205 colon 45.6% | DU-145 prostate 57.6% | K-562 leukemia 14.9% | MALME-3M melanoma 51.2% | MDA-MB-231 breast 32.2% | RXF 393 renal 39% | SF-268 CNS 45.3% | SF-295 CNS 16% | SF-539 CNS 25.9% | UACC-257 melanoma 66.5% | M14 melanoma 36.7%
active: HOP-92 NSCLC 4.28%

O=C1C(Nc2ccc(Cl)cc2)=C(I)C(=O)c2ncccc21
inactive: NCI-H226 lung 88.4% | NCI-H322M lung 64.3% | HOP-62 NSCLC 48.1% | NCI-H460 lung 17.5% | A549/ATCC NSCLC 35.5% | 786-0 renal 26.1% | DU-145 prostate 13.6% | RXF 393 renal 41.7% | SF-268 CNS 28.9% | SF-295 CNS 75.2% | UACC-257 melanoma 40.2%
active: NCI-H23 lung 9.7% | HOP-92 NSCLC -90.4% | NCI-H522 lung -58.7% | COLO 205 colon -45.9% | K-562 leukemia 8.51% | MALME-3M melanoma -46.5% | MDA-MB-231 breast -46.4% | SF-539 CNS 7.82% | M14 melanoma -3.93%

CCOC(=O)c1ccc(Nc2ncnc3c2cnn3-c2cccc(F)c2)cc1
inactive: NCI-H23 lung 110% | NCI-H226 lung 94.6% | NCI-H322M lung 102% | HOP-62 NSCLC 93.7% | NCI-H460 lung 102% | HOP-92 NSCLC 90.6% | NCI-H522 lung 91.9% | A549/ATCC NSCLC 102% | 786-0 renal 104% | COLO 205 colon 113% | DU-145 prostate 106% | K-562 leukemia 96.7% | MALME-3M melanoma 103% | MDA-MB-231 breast 93.3% | RXF 393 renal 105% | SF-268 CNS 94.2% | SF-295 CNS 100% | SF-539 CNS 98.5% | UACC-257 melanoma 99.6% | M14 melanoma 99.1%

CCC(=O)Oc1cc(Cl)c(Cl)cc1Cl
inactive: NCI-H23 lung 102% | NCI-H226 lung 97.7% | NCI-H322M lung 104% | HOP-62 NSCLC 105% | NCI-H460 lung 104% | HOP-92 NSCLC 100% | NCI-H522 lung 99.8% | A549/ATCC NSCLC 101% | 786-0 renal 98.2% | COLO 205 colon 113% | DU-145 prostate 103% | K-562 leukemia 101% | MALME-3M melanoma 108% | MDA-MB-231 breast 114% | RXF 393 renal 113% | SF-268 CNS 97.9% | SF-295 CNS 96% | SF-539 CNS 97.1% | UACC-257 melanoma 95.8% | M14 melanoma 99.5%

Cc1nonc1-c1ccc2c(c1)OCO2
inactive: NCI-H23 lung 91.5% and 112% | NCI-H226 lung 94.3% | NCI-H322M lung 113% and 124% | HOP-62 NSCLC 123% and 106% | NCI-H460 lung 106% | NCI-H522 lung 102% and 103% | A549/ATCC NSCLC 90.6% and 98.2% | 786-0 renal 104% and 107% | COLO 205 colon 114% and 140% | DU-145 prostate 94.4% and 109% | K-562 leukemia 101% | MALME-3M melanoma 116% and 142% | MDA-MB-231 breast 96.8% and 110% | RXF 393 renal 96.8% and 99.4% | SF-268 CNS 89.9% and 95% | SF-295 CNS 91.4% and 101% | SF-539 CNS 111% and 95.7% | UACC-257 melanoma 104% and 111% | M14 melanoma 110% and 108%

O=C1/C(=C/c2cn(-c3ccccc3)nc2-c2ccccc2)SC(=S)N1c1ccccc1
inactive: NCI-H23 lung 95% | NCI-H226 lung 96.2% | NCI-H322M lung 99.2% | HOP-62 NSCLC 100% | NCI-H460 lung 107% | HOP-92 NSCLC 33.6% | NCI-H522 lung 91.3% | A549/ATCC NSCLC 105% | 786-0 renal 105% | DU-145 prostate 102% | K-562 leukemia 104% | MALME-3M melanoma 94.5% | MDA-MB-231 breast 89.1% | RXF 393 renal 107% | SF-268 CNS 99.1% | SF-295 CNS 97.5% | SF-539 CNS 94.5% | UACC-257 melanoma 107% | M14 melanoma 97.2%
